Experimental findings from ChEMBL document CHEMBL3988442, “University of Dundee, Small-Polar-MMV Screening Library” (2021) are described below.

Hit rate of the full screen: of about 48,000 compounds, about 13,000 (27%) showed an effect of 50% or more. The list shows a part of the results.

In the experiment the test system is Wolbachia pipientis. Description: Anti-Wolbachia Cell-Based Screen. More on the design: scale not given: in the data most compounds retested in dose-response had high values. The following applies: 5 µM. It counts as functional.
`CC(C)NC(=O)NC[C@H]1C[C@@H]2CCN1C[C@@H]2CN(C)c1ccccc1`: the “Percent Effect” value is given as -10.33%. Next, `CC(C)(C)n1ncc2c1NC(=O)CSC2c1ccc2c(c1)OCCO2` (stereo unspecified): 117.6%; `Cc1ccc(CC(=O)N2CCN(C(C)c3ccccc3F)CC2)cn1` (stereo unspecified): 7.645%; `CCOCCCNC(=O)c1cn(C(C)(C)C)c2ncccc12`: 117.9%.

As to `Cc1cccc(-c2ncc(CNC(C)Cc3ccncc3)cn2)c1` (stereo unspecified), the “Percent Effect” value is reported as -2.738%. To `O=C(O)C(F)(F)F.O=C(O)C(F)(F)F.OCCN1CC2(CCN(c3ccccc3)C2)C1` belongs 6.244%; to `COc1ccc(-c2ccccc2CCN)c(OC)c1`, 16.22%. To `CCc1ccc(CN2C[C@H](OC)[C@H]3COC[C@H]32)o1.O=C(O)C(F)(F)F` belongs 106.4%; to `CC[C@H]1CN2CC[C@H]1C[C@@H]2CNCc1ccc2c(c1)OCO2`, 5.104%.

`CC[C@]12CN3C[C@](CC)(CN(C1)C3c1[nH]c(=O)[nH]c(=O)c1C)C2=O` (stereo partly specified): the “Percent Effect” value is 112.4%.

In the case of `O=C1[C@H]2CN(Cc3ccoc3)C[C@@H]2CCN1Cc1cccnc1`, the “Percent Effect” value is -2.353%. In the case of `CO[C@@H]1CC[C@H]2[C@H]1OCCN2CC1CCOCC1.O=C(O)C(F)(F)F`, the “Percent Effect” value was determined as 4.293%. Take `CCC(CC)NCC(C)Oc1cccnc1` (stereo unspecified): the “Percent Effect” value came to 18.13%. Next, `OCC1N(Cc2ccco2)[C@H]2CC[C@]1(O)CC2` (stereo partly specified): 109.9%; `Cc1ccc([C@]2(O)CC[C@H]3CN(Cc4ccccc4F)C[C@H]32)nc1.O=C(O)CC(O)(CC(=O)O)C(=O)O`: 152.5%. To `COCCNC(=O)[C@@]12CCO[C@@H]1CCN(Cc1c(C)noc1C)C2.O=C(O)C(F)(F)F` belongs -6.3%; to `Cc1cccc(CNC(Cc2ccsc2)c2nccs2)n1` (stereo unspecified), 152.6%. Next, `CN(C)c1nccc(N(C)C2CCN(CC3CCOC3)CC2)n1` (stereo unspecified): -1.947%. With `Cc1ccccc1CC(C)NCc1c(C)nn(C)c1N1CCOCC1.Cl` (stereo unspecified), the “Percent Effect” value came to 6.405%. To `CCOCC(=O)NC(C)Cc1ccccc1Br` (stereo unspecified) belongs -9.65%; to `CCC/C=C/c1ccc(CN2CCN(C)CC2)cn1`, -3.388%; to `CC(=O)N1CCC(CCNC(C)Cc2ccc(F)cc2)CC1` (stereo unspecified), 3.455%. To `CCc1nc(CN2CCN(C(=O)Cc3c(C)noc3C)CC2)cs1` belongs 0.6841%.

Turning to `CC(=O)N1C[C@H]2CNC[C@@]2(C(=O)NCCNc2ccncc2C)C1`, the “Percent Effect” value was -5.626%. For `Fc1cnc(N2CCCC3(CN(Cc4cccs4)CCO3)C2)nc1.O=C(O)C(F)(F)F` (stereo unspecified), the “Percent Effect” value is listed as 111.6%. Take `Cc1ccc(CN2CC[C@@H]3[C@H]2CCC(=O)N3Cc2ccncc2)s1.O=C(O)C(F)(F)F.O=C(O)C(F)(F)F`: the “Percent Effect” value was 13.87%. As to `O=C(N1CCOCC1)[C@@]12CCO[C@@H]1CCN(Cc1ccncc1)C2.O=C(O)C(F)(F)F.O=C(O)C(F)(F)F`, the “Percent Effect” value is given as 97.63%.

For the compound `Cc1cc(CN2C[C@@H]3COC[C@]3(COCC(=O)N(C)C)C2)no1`, the “Percent Effect” value came to 104.2%. `COc1cccc(CC(C)NC(=O)NC(C)C)c1` (stereo unspecified): the “Percent Effect” value is -4.746%. `CN(C[C@@H]1CCC[C@@H]2CN(Cc3cccnc3)C[C@@H]21)C1CC1.O=C(O)C(F)(F)F.O=C(O)C(F)(F)F`: the “Percent Effect” value was 2.908%. To `Cc1nc(C(C)C)sc1C(=O)N1CCN(C2CN3CCC2CC3)CC1` (stereo unspecified) belongs 76.14%. Next, `Cc1noc(C)c1CN1C[C@@H]2CN(C(=O)c3cscn3)C[C@@H]2C1`: -4.527%; `CN1CCN(S(=O)(=O)c2cccc(F)c2)Cc2cccnc21.O=C(O)C(F)(F)F`: 100.3%; `CC(=O)N1CC[C@H]2N(C)CC[C@@]2(C(=O)Nc2cccnc2)CC1`: 115.3%.

For `CCC1=N[C@@]2(CC[C@@H]3CN(CC)C[C@@H]32)C(=O)N1C`, the “Percent Effect” value came to 107.7%. To `Cl.O=C(NCC1CCCCC1)N1C[C@@H]2C[C@H]1CN2` belongs -10.23%; to `O=C(NC[C@H]1C[C@@H]2CCN1C[C@@H]2CN1CCCCC1)Nc1ccsc1`, 3.271%; to `COCCN1CCN(Cc2ccncc2)[C@H]2CS(=O)(=O)C[C@H]21`, 0.5994%. To `Cc1nc(COC[C@@H]2CC[C@H]3NCC[C@H]3O2)cs1.Cl.Cl` belongs 12.23%. Next, `Cn1cc(CN2CCC[C@]3(C[C@H](Oc4ccccn4)CO3)C2)cn1`: 94%; `Cc1ncsc1CN1C[C@@H](OCc2ccccn2)[C@H]2OCCC[C@H]21.O=C(O)C(F)(F)F.O=C(O)C(F)(F)F.O=C(O)C(F)(F)F`: -3.232%.

Take `O=C(O)C(F)(F)F.O=C1[C@H]2CN(Cc3ccco3)C[C@H]2CN1c1cncnc1`: the “Percent Effect” value is on record as 5.677%. To `COc1ccc(CN2C[C@H]3CCC[C@@H](CN(C)C)[C@H]3C2)cn1.O=C(O)C(F)(F)F.O=C(O)C(F)(F)F` belongs 10.6%; to `Cc1n[nH]c(C)c1CC(=O)N1CCCN(C)C2(CCN(C)CC2)C1`, 0.449%; to `CCN1CCN(Cc2csc(C(C)C)n2)CC1`, -0.2652%.

In the case of `Cc1cc(CN2CC[C@H]3C[C@@H](c4nc(C5CC5)cs4)O[C@@H]3C2)no1`, the “Percent Effect” value worked out at 106.4%. To `CN1CCN([C@@H]2CN(C(=O)c3ccnnc3)[C@@H]3CCCO[C@H]23)CC1` belongs -8.561%; to `O=C(NC[C@H]1C[C@@H]2CCN1C[C@@H]2CN1CCOCC1)Nc1ccccc1`, 10.54%; to `O=C(Cc1cccc(F)c1)N1CCN2C[C@H](Oc3cncnc3)C[C@H]2C1.O=C(O)C(F)(F)F`, 1.194%. For `Cl.Cl.c1ccc(CN2CCOC3CNCC[C@H]32)cc1` (stereo partly specified), the “Percent Effect” value is listed as -10.82%. Next, `CCC(O)CN1CCN(C(=O)Cc2cc(C)ccc2OC)CC1` (stereo unspecified): 134%; `FC1(F)CCNCC12CCN(c1ccccn1)C2` (stereo unspecified): -2.564%; `Cl.NC1(c2nc(C(F)(F)F)cc(=O)[nH]2)CCCCC1`: -23.28%. Next, `O=C(O)C(F)(F)F.O=C(O)C(F)(F)F.O=C1NCC[C@]12CN(Cc1ccncc1)C[C@H]2c1ccccc1`: 4.919%; `CCCn1cc(C(=O)NC(C(=O)O)c2ccccc2C(F)(F)F)c(C)n1` (stereo unspecified): 7.837%.

Regarding `O=C(Nc1ccc(Cn2cccn2)cc1)N1CCC2(CC1)OCCO2`, the “Percent Effect” value is given as -11.32%. As for `CC(C)CN1C[C@H]2C[C@H](C(=O)NCc3cccnc3)[C@@H](C1)O2`, the “Percent Effect” value came to -10.23%.

With `CCN(CC)C(=O)C1CCC2(CCNCC2)CO1.Cl` (stereo unspecified), the “Percent Effect” value is 2.217%.

Turning to `CN1CCCCC1c1ccc(-n2ccnc2)nc1` (stereo unspecified), the “Percent Effect” value amounted to 128%. Next, `CN1CCC2(CC1)C(=O)N(c1cccnc1)c1ccc(F)cc12.Cl`: -1.333%; `COCC(=O)N1CC[C@H]2[C@H]1CCN2CC(C)C`: -1.269%.
